Data as given in paper PMC4336329 (PLoS ONE, 2015).
Among all 310,000 compounds or so, about 14,000 (4.5%) showed an effect of 50% or more. The effect is printed as a negative number. The entries come from a sample that favours strong results as a whole.

target: human ether-à-go-go-related gene (hERG) potassium channel (human, UniProt Q12809); experiment: primary screen, population patch clamp on CHO cells stably expressing hERG; higher = less effect of the substance
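Note: peak tail current of the secondary pulse compared with the same well before compound.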

Chain of human ether-à-go-go-related gene (hERG) potassium channel (Q12809 whole entry, looked up): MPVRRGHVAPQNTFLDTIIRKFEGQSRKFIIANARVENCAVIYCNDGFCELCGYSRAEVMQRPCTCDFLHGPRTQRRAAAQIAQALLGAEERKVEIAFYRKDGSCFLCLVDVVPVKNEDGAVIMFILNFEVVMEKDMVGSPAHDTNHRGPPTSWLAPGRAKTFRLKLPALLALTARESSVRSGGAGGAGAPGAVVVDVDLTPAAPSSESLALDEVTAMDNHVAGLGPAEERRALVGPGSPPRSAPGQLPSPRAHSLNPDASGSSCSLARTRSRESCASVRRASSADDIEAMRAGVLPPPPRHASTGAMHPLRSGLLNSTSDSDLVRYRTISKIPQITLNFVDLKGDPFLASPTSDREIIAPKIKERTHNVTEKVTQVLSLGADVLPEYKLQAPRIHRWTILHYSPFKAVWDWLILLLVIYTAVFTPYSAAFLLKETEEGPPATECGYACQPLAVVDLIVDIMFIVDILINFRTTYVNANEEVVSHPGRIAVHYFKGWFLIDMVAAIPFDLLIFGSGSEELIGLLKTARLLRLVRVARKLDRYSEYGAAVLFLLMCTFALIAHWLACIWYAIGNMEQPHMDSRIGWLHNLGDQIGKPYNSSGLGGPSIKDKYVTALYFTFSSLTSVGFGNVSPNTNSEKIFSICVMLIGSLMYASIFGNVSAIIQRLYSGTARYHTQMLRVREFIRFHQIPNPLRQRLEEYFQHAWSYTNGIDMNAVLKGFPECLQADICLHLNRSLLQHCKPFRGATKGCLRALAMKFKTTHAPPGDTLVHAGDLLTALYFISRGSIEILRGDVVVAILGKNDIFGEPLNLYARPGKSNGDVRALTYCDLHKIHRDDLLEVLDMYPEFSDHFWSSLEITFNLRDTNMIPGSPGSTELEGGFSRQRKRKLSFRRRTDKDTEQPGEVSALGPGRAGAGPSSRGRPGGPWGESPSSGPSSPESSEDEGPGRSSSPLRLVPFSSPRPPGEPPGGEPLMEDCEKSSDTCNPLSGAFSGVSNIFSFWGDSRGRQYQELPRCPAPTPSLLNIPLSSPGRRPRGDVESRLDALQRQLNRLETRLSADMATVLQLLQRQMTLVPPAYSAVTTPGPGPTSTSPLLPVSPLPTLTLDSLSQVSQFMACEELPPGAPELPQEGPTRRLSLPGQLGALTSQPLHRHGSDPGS

Compound | hERG current change (%, negative = inhibition) at 10uM
COc1c(F)c(F)c(C(=O)Nc2ccc(N3CCN(Cc4ccccc4)CC3)cc2)c(F)c1F | -14.6%
CCOc1ccccc1OCC(=O)Nc1ccccc1C(=O)NC1CC1 | 3.61%
CCS(=O)(=O)n1nc(-c2ccccc2)nc1NCc1ccco1 | -29.9%
Cc1onc(-c2ccccc2)c1C(=O)NCc1ccccc1F | 7.62%
C[C@@H](CN1C2=NC[C@H](Cc3ccc(O)cc3)N2C[C@H]1Cc1ccc(O)cc1)NC(=O)CCC1CCCCC1 | -10.3%
COc1ccc2[nH]c(=O)c(CN(CCc3ccccc3)Cc3nnnn3CC3CCCO3)cc2c1 (centres unmarked) | -53.4%
O=C(COC(=O)C1(c2ccccc2F)CCCC1)Nc1ncc(C(F)(F)F)cc1Cl | -10.1%
CC(=NCCC1=CCCCC1)c1c(O)n(-c2ccccc2)c(=O)[nH]c1=O | 4.58%
O=C(NC(=S)Nc1cccc(F)c1)c1cccc([N+](=O)[O-])c1 | 20.6%
CCN(CC)CCCN(C(C)=O)c1nc(-c2cc(OC)ccc2OC)cs1.Cl | -65.8%
Cc1nnc(SCC(=O)Nc2cc(C(C)(C)C)nn2-c2ccccc2)s1 | -12.9%
CCn1c(SCc2nc3ccccc3s2)nnc1-c1ccccc1 | -11%
COc1ccc(CC(C)N2CCN(c3ccccc3OC)CC2)cc1OC (centres unmarked) | -62.1%
Oc1ccc(C(=S)N2CCN(Cc3ccccc3)CC2)cc1 | -5.46%
N=c1c(C(=O)NC2CCCCC2)cc2c(=O)n3ccccc3nc2n1CC1CCCO1 (centres unmarked) | -74.9%
NC(=O)CCCC1=NS(=O)(=O)c2ccccc2N1 | 11.5%
COc1ccc(-c2nnc(SCc3nnc(-c4ccccc4)o3)n2-c2ccccc2)cc1 | -9.78%
CCOC(=O)C1(Cc2cccc(OC)c2)CCN(Cc2cccnc2)CC1 | -16.4%
Nn1c(SCC(=O)N2CCN(S(=O)(=O)c3ccccc3)CC2)nnc1-c1cccs1 | -10.1%
Fc1ccc(CN2CCN(c3ncccn3)CC2)cc1 | -3.32%
CCn1c(SCC(=O)Nc2nc(-c3ccccc3)cs2)nnc1-c1ccccc1 | -66.6%
O=C(OCc1ccc([N+](=O)[O-])cc1)c1cc([N+](=O)[O-])ccc1N1CCOCC1 | -76.1%

Compound | hERG current change (%, negative = inhibition) at 10uM
COc1cccc(N(CC(=O)NCCN2CCOCC2)S(=O)(=O)c2ccccc2)c1 | -4.96%
NC(=O)C1CCCN(CC(=O)Nc2ccccc2C(=O)NC2CC2)C1 (centres unmarked) | -10.7%
CCCn1c(N2CCN(CC(=O)Nc3ccc4c(c3)OCCO4)CC2)nc2ccccc21.Cl | -60.4%
Cc1cc(Nc2nn(C)c(N)c2C#N)ccc1F | -14.8%
CCOc1ccc(NC(=O)Nc2cc(-c3ccccc3)sc2C(=O)OC)cc1 | -4.41%
CCCCOc1ccc(C(=O)N2CCC(C)CC2)cc1 | -9.48%
COC(=O)[C@@H]1C[C@@]2(O)[C@H](O)[C@H](O)[C@H](O)C[C@H]2N1CC1CC1 | 6.98%
CCn1cc([N+](=O)[O-])c(C(=O)Nc2ccc3c(c2)OCCO3)n1 | -9.69%
COCCn1nnnc1CN(CCc1ccccc1)Cc1cc2ccc(C)cc2[nH]c1=O | -57.2%
CC(C)C(=O)N1CCN(c2ccccc2NC(=O)c2cc([N+](=O)[O-])ccc2N2CCOCC2)CC1 | -67.2%
COc1ccc(CN2CCn3ncc(C(=O)Nc4cccc(C)c4)c3C2=O)cc1 | 6.5%
O=C(NCc1ccco1)c1ccc(Cl)c(S(=O)(=O)N2CCOCC2)c1 | -7.4%
O=C(N/C(=C/c1cccs1)C(=O)N1CCCCCC1)c1ccccc1 | -21%
COc1cc(NC(=S)NC2CC2)c(OC)cc1Cl | -1.86%
CN(CC(=O)Nc1cccc(F)c1)C(=O)c1ccc(N2CCCC2)c([N+](=O)[O-])c1 | -46.7%
O=C(O)C(=O)O.O=C(c1ccccc1F)N1CCN(C2CCC(c3ccccc3)CC2)CC1 (centres unmarked) | -60.5%
O=C(CN1CCN(c2ccccn2)CC1)Nc1cc(C(F)(F)F)ccc1Cl | -3.6%
CCN(CC)S(=O)(=O)c1ccc2c(c1)nc(SCC(=O)N1CCOCC1)n2-c1ccccc1OC | -31.1%
CCC(C)NC(=O)N[C@@H](Cc1ccccc1)C(=O)O (some centres unmarked) | -1.98%
O=C(NCCC(NS(=O)(=O)OCC(Cl)(Cl)Cl)c1ccccc1)C(F)(F)F (centres unmarked) | -16.4%
C/C(=N\OCC(=O)OC(C)C(=O)Nc1ccc(C(N)=O)cc1)c1ccc2c(c1)OCO2 (centres unmarked) | 9.34%
C/C(=C\[C@@H](NP(=O)(c1ccccc1)c1ccccc1)c1ccccc1)CO[Si](c1ccccc1)(c1ccccc1)C(C)(C)C | 5.58%

Compound | hERG current change (%, negative = inhibition) at 10uM
CN(C)/C=N/c1ncn(-c2ncc(C(F)(F)F)cc2Cl)n1 | 17.5%
Cc1ccc2c(c1)nnn2C1CCN(CC(=O)Nc2ccc(F)cc2)CC1 | -65.4%
COCCCn1c(SCC(=O)Nc2ccc(C(=O)OC)cc2)nc2ccccc2c1=O | -25.6%
Cc1cc(C)n(-c2cc(C(C)(C)C)nc3c(-c4ccccc4)cnn23)n1 | 14.6%
c1ccc(-n2nnnc2-c2cnc(-c3cccnc3)nc2-c2cccs2)cc1 | -10.6%
CCOC(=O)C1(CCCc2ccccc2)CCN(C(=O)CSC)CC1 | -24.1%
CCN(CC)S(=O)(=O)c1cccc(-c2cn3cc(C)ccc3n2)c1 | -9.87%
Cc1cc2c(N=NC(=O)C3CC3c3ccccc3)c(O)[nH]c2cc1Br (centres unmarked) | 0.687%
CCOC(=O)c1c(N/N=C/c2ccncc2)n[nH]c1C | -10.9%
COc1ccc(CCNC(=O)Cn2nc([N+](=O)[O-])c(Br)c2C)cc1OC | -0.503%
Cc1noc(C)c1COc1ccc(C(=O)Nc2ncccc2O)cc1 | 11.5%
CCC[N+](C)(C)C(C)C(OC(C)=O)c1ccccc1.[I-] (centres unmarked) | 15.5%
CC1CC(NS(=O)(=O)c2cc3c4c(c2)CCN4C(=O)CC3)CC(C)(C)C1 (centres unmarked) | -63.1%
Cc1[nH]c2ccc(Br)cc2c(=O)c1CN1CCCCCC1 | -64.3%
COCCCNC(=O)CN1CCN(Cc2ccc(Cl)cc2)C1=O | 1.74%
Cc1ccc(-c2csc(NC(=O)C3CC(=O)N(Cc4ccco4)C3)n2)cc1 (centres unmarked) | -25.5%
CC(=O)c1c(C)[nH]c(C(=O)COC(=O)CN(C)S(=O)(=O)c2ccc(Cl)cc2)c1C | -57.8%
COc1ccc(C(=O)Nc2ccc(N3CCCCCC3)cc2)cc1S(=O)(=O)N1CCOCC1 | -40.1%
O=C(O)CC1(CC(=O)Nc2ccc(Cl)cc2C(=O)c2ccccc2)CCCC1 | 6.78%
Cc1ccccc1OCC(=O)N/N=C/c1c(C)nn(-c2ccccc2)c1Cl | 1.74%
CCN(CC(=O)NCc1ccc(F)cc1)C(=O)c1ccc(COc2ccccc2)cc1 | -47.9%
COc1ccc(OC)c(NC(=O)c2cnc(Nc3ccccc3OC)c3ccccc23)c1 | -7.53%

Compound | hERG current change (%, negative = inhibition) at 10uM
CC(C)CNc1nc(N)c([N+](=O)[O-])c(N2CCCCCC2)n1 | -0.987%
Cc1nc2c(-c3ccccc3)c(C)nn2c(C)c1CCC(=O)NCc1ccco1 | -29.9%
c1cnc(-c2noc(CN3CCN(C4CCCC4)CC3)n2)cn1 | 18.7%
O=C(N/N=C/c1c[nH]c2ccc(Br)cc12)c1ccn(Cc2ccc(Cl)cc2Cl)n1 | 6.95%
CCN(CC)S(=O)(=O)c1ccc(F)c(C(=O)OC2CC(C)OC2=O)c1 (centres unmarked) | -2.4%
COc1ccc(CN(C)CC(O)COC(c2ccc(OC)cc2)c2ccc(OC)cc2)cc1 (centres unmarked) | -77.2%
CC(C)(C)C(=O)N1CCN(c2ccnc3cc(Cl)ccc23)CC1 | -73.9%
C=CCNC(=S)/N=c1/ccccn1C | -5.42%
COc1cc2ccccc2cc1C(=O)Nc1cccnc1 | -9.84%
CCN1CCN(c2cc(C)c3cc(NC(=O)c4cc(OC)cc(OC)c4)ccc3n2)CC1 | -35.6%
CC(C)[C@H](NC(=O)OCc1ccccc1)C(=O)OCC(=O)Nc1ccc(N2CCOCC2)cc1 | -15.1%
O=C(CNS(=O)(=O)c1ccc(F)cc1)N1CCCC1 | 12%
CCCCN(C(=O)Nc1ccc(Cl)cc1)C1CCN(C(C)=O)CC1 | -46%
C=CC[N+]1(CC#Cc2ccccc2)CCCC1.[Br-] | 18.4%
CN(C)CCCN(C(=O)c1ccc(S(=O)(=O)N(C)C)cc1)c1nc2ccc(F)cc2s1.Cl | -32.9%
CC(C)Cc1nc2oc3c(=O)[nH]cnc3c2c2c1CCCC2 | -6.24%
CCN1C(=O)c2cccc3c(NC(=O)c4ccc(OC)c(OC)c4)ccc1c23 | -68.3%
COc1cc(NC(=O)c2cc(C(C)C)on2)c(OC)cc1Cl | 3.16%
COc1ccccc1-c1sc2cc3c(cc2c1C#Cc1ccccn1)OCO3 | 8.78%
CC1(C)Cc2nc(-c3ccccc3)nc(SCC(O)CO)c2CO1 (centres unmarked) | -15.8%
